Assay outcomes from PubChem.
TGFb SMAD3 inh – TGF-b pathway inhibition; 410,000 tested, 1.2% active; HepG2 CAGA-GFP TGF-b/SMAD3 reporter, GFP fluorescence, 18 h; TGF-beta stimulated, 500 pg/mL final; Potency, µM (series often up to 46.1 µM), inactives show at the top dose activity, negative = inhibition, usual class: inhibitors; also: % is scaled to controls: 0 for no effect and ±100 for the full control effect; nearly all actives have a fitted effect of over 65% in size
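TGF-beta reporter screen: HEPG2 CAGA-GFP, 1% FBS, 500 pg/mL TGF-beta final, 18 h; per-cell GFP summed per well; curves fitted and categorized by class.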
ATXN2 expr inh – ATXN2 expression inhibition | HEK-293 ATXN2-luciferase reporter, luminescence, 24 h | Potency, µM (doses to about 57 µM), inactives show at the top dose activity change, negative = inhibition, actives largely listed as inhibitors | 360,000 tested, 0.72% active | AID 1745845; also: % is scaled to controls: 0 for no effect and ±100 for the full control effect; nearly all actives have a fitted effect of over 55% in size
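ATXN2-luciferase reporter cells (luciferase flanked by upstream and downstream ATXN2 gene portions) were treated 24 h at 37 °C with compounds at up to 57 uM. SteadyGlo luminescence gave expression; GF-AFC fluorescence gave viability.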
HT1080-NT tox – kills 2HG-producing HT-1080-NT fibrosarcoma cells. HT-1080-NT fibrosarcoma viability, CellTiter-Glo ATP luminescence, 48 h. Potency, µM (top dose mostly 46.1 µM), for the others: at the highest dose activity, negative = less viability, usual class: cytotoxic. 360,000 tested, 1.6% active. AID 686970;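 also: NT is the 2HG producing partner of a matched IDH1 knockdown line; 0% = DMSO-treated cells and -100% = media-only wells without cells; nearly all actives have a fitted effect of over 55% in size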
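HT-1080-NT; 750 cells/well; 5% FBS RPMI; 48 h compound, 37 degrees C; CellTiter-Glo luminescence; curve fitting and curve-class assignment.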
HepG2 tox – HepG2 cytotoxicity, counter-screen for TGF-b inhibitors. HepG2 CAGA-GFP viability, ATP luminescence, 18 h. Potency, µM (highest dose often 46.1 µM), for inactives: at the highest dose activity change, negative = cytotoxicity, usual class: cytotoxic. 410,000 tested, 0.76% active
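HepG2 CAGA-GFP cells (1000/well, DMEM with 1% FBS) received compound, then TGF-beta at 500 pg/mL final, and were incubated 18 hours at 37 degrees C. Viability was read by CellTiter-Glo luminescence. Media-only wells were set as complete cell-killing and DMSO as no toxicity.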
S2 tox – cell viability loss in ATXN counter-screen | Potency, µM (series often up to 56.7 µM), hits mostly cytotoxic | 400,000 tested, 0.49% active | S2 cells (HEK-293 line with an ATXN2-luciferase reporter) viability, CellTiter-Fluor protease fluorescence, 24 h; also: nearly all actives have a fitted effect of over 40% in size
HT1080 IDH1KD tx – HT-1080 IDH1 knockdown cell toxicity (counter line); Potency, µM (series often up to 46.1 µM), inactives show at the highest dose activity, negative = toxicity, actives largely listed as cytotoxic; AID 686971; HT-1080 IDH1 knockdown viability, ATP luminescence, 48 h; 360,000 tested, 2% active;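 also: 0% = DMSO wells and -100% = cell-free medium wells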
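IDH1KD HT-1080 cells, 750/well, RPMI + 5% FBS; compound pinned after 2 h settling; 48 h, 37 °C; CellTiter-Glo luminescence; % activity normalised to DMSO and no-cell wells; curves fitted, classed by r2 and efficacy.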
* marks the source's active call; other numbers are inactive results; i = inactive; ? = inconclusive; nt = not tested or not shown. Sampled rows, rich in hits. Any-hit rate of the full collection: about 3.9%. Calls follow the shape of the dose curve; as a rule, active = well fitted curve in the direction sought with a large enough effect; inconclusive = small, poorly fitted or top-dose-only effect, or another doubt; inactive = no such curve, though single readings can be large; an effect the other way counts as inactive or inconclusive. Potency is read from the fitted curve at half-maximal effect.

SMILES	TGFb SMAD3 inh	ATXN2 expr inh	HT1080-NT tox	HepG2 tox	S2 tox	HT1080 IDH1KD tx
CC(=O)Nc1ccc(SCC(=O)Nc2ccc3c(c2)OCCO3)cc1	4.1%	2.2%	0.1%	3.55µM*	i	1.4%
Cc1cc(NC(=O)CCNS(=O)(=O)c2cc(Br)cnc2N)ccc1Br	11.2µM*	-16.9%	?	-36.7%	i	?
COc1ccc(CCCc2nnc(SCC(=O)Nc3ccc(C)cc3)o2)cc1	-1.5%	-7.2%	nt	-13.2%	i	nt
CC1CN(Cc2cccn2-c2cccnc2)Cc2cc(Cl)ccc2O1 (stereo unspecified)	nt	nt	nt	nt	i	nt
CC(C)Cn1c(N)c(C(=O)COC(=O)c2cc(C3CC3)nc3ccccc23)c(=O)n(C)c1=O	?	?	20.6µM*	-17.4%	?	?
COc1ccc2cc(-c3nc4ccc(C(=O)O)cc4[nH]3)c(=O)oc2c1	-5.9%	?	nt	-1.6%	nt	nt
O=C(/C=C\c1cn(-c2ccccc2)nc1-c1ccc2c(c1)OCCO2)N1CCOCC1	-6.8%	nt	-12.6%	-14.9%	?	-13.6%
CCCC(=O)OCCNc1cc(SCCC(=O)OC)c2nonc2c1[N+](=O)[O-]	?	-22.3%	?	-61.0%	i	?
CCSC1=C(C#N)C(c2ccc(C)s2)CC(=O)N1 (stereo unspecified)	-16.1%	8.2%	3.6%	1.8%	i	-1.7%
COc1ccc(-c2cc(C3CCN(Cc4cccc(C(F)(F)F)c4)CC3)[nH]n2)cc1	?	?	16.4µM*	12.6µM*	i	?
Cc1cc(C(=O)NCCN2CCN(c3cccc(Cl)c3)CC2)n(-c2ccccc2)n1	?	-14.3%	8.2µM*	-9.1%	?	16.4µM*
Cc1cc(C)n(-c2ccc(C(=O)NCC3Cc4cc(-c5cnccn5)ccc4O3)cc2)n1 (stereo unspecified)	nt	nt	nt	nt	i	nt
O=[N+]([O-])c1cc(C(F)(F)F)ccc1NCCNC(=S)Nc1ccc(Cl)cc1	5.01µM*	?	17.8µM*	10µM*	?	?
CCc1ccc(NC(=O)CSc2nc3ccccc3c(=O)n2CCCC(=O)NCCCN2CCOCC2)cc1	-29.6%	-37.3%	?	-28.0%	i	18.4µM*
COc1ccc(CCN2C(=O)c3[nH]nc(-c4ccccc4O)c3C2c2ccccc2)cc1OC (stereo unspecified)	?	-24.9%	?	-5.9%	i	32.6µM*
NS(=O)(=O)c1ccc(N2N=C(c3ccc(Br)cc3)CC2c2ccc(F)cc2)cc1 (stereo unspecified)	?	?	6.51µM*	20µM*	nt	11.6µM*
O=C(Cn1cnc2sc(-c3ccccc3)cc2c1=O)NCc1ccccc1	7.8%	-27.9%	7.94µM*	-40.2%	i	6.31µM*
O=C(N/N=C/C(Br)=C/c1ccccc1)c1ccncc1	?	nt	-18.6%	-61.3%	nt	?
CC(C)C[C@@H](CN1CCCC1CN1C(=S)NC[C@@H]1Cc1ccccc1)N1C[C@H](Cc2ccccc2)N(CC2CCCCCC2)C1=S (stereo partly specified)	nt	-24.3%	-20.8%	nt	?	-0.8%
COc1cc2cc(/C=C/C(=O)c3ccco3)c(Cl)nc2cc1OC	?	-7.5%	?	12.6µM*	i	-27.1%
CCSc1nn(CC(=O)Nc2cccc(CC)c2)c(N)c1S(=O)(=O)c1ccccc1	11.2µM*	?	nt	-38.6%	?	nt
O=c1cc(-c2ccccc2Cl)oc2ccc([N+](=O)[O-])c(O)c12	-9.7%	9.7%	2.0%	-36.4%	i	-3.7%
COc1ccc(-n2c(-c3ccc(Br)cc3)c[n+]3c2CCc2ccccc2-3)cc1	?	?	?	-35.7%	i	16.4µM*
COc1ccc(S(=O)(=O)Nc2ccccc2C(=O)NCc2cccnc2)cc1	-3.0%	4.0%	-21.6%	6.2%	i	-11.6%
Cc1cc2c(cc1C)NC(CC(=O)Nc1ccccc1SC(F)(F)F)C(=O)N2 (stereo unspecified)	22.4%	25.8%	nt	6.9%	nt	nt
